In PubChem BioAssay:
Where “and” joins values, the source holds several entries; their conditions need not be identical. Equal values may be shown once. Results filed as inconclusive are left out. For some assays here: Measured potencies and affinities stand elsewhere. Calls of active or inactive are those of the source. Unless noted, no stated cut-off is given here; in the data, active means parasite load remaining mostly below about 12% (no sharp cut-off); inactive means mostly above about 10%.

How the values were obtained:
[1] = EMT-state selective cytotoxicity in co-culture – imaging, PC-3E GFP, TEM4-18 mCherry, primary screen (AID 1345086;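 active means compounds killing one labelled cell type while sparing the other, by normalised counts and ratio limits, not self-fluorescent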;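 on all read-outs here: cells exposed to compound for 72 h before imaging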;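 on red/green cell ratio (normalised): normalised mesenchymal count divided by normalised epithelial count so high means epithelial killing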); conditions: PC-3E GFP / TEM4-18 mCherry co-culture, imaging cell counts, at 1 µM; for red/green cell ratio (normalised): actives lie on both sides, counts scaled to control wells, 1 = unselective
[2] = viability loss with induced miR-34 in A549 – imaging, A549 dox-inducible miR-34, nuclei and caspase counts, primary screen (AID 1347080;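 active means compounds whose cell count with miR-34 switched on is under 0.7 times the count with it off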); conditions: A549 miR-34 inducible, Hoechst nuclei count, 48 h
[3] = target: Mitogen-activated protein kinase 7 (Homo sapiens) (UniProt Q13164); experiment: Gal4-ERK5 driven luciferase induction – cell-based, HTS, primary screen (AID 1508626;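 active means luciferase signal above three times the same-plate solvent-only control wells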;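 further: luciferase driven by Gal4-ERK5 fusion binding five Gal4 sites before minimal TATA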); conditions: HeLa Gal4-ERK5 transactivation, 18 h, at 5 µM, stronger effect = higher value
[4] = P. berghei load reduction in hepatocytes – cell-based, HepG2, luciferase luminescence, HepG2 viability, primary screen (AID 624349);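 further: 100% = mean of DMSO negative control wells on the same plate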; conditions: P. berghei liver stage in HepG2, luciferase luminescence, concentration not given here; parasite load remaining: stronger effect = lower value; viability: measured here: HepG2 viability without parasites
[5] = target: NAD(+) hydrolase SARM1 (Homo sapiens) (UniProt Q6SZW1); experiment: blocking NAD cleavage by SARM1 SAM-TIR – cell lysate, NAD-Glo luminescence (AID 1508614;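 active means compound whose remaining NAD level is above about 45 nM, limit read from the data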); conditions: SAM-TIR HEK293T lysate NADase, at 1 µM, stronger effect = higher value
[6] = blockers of polyQ-driven CASP3 activation – cell-based (AID 1583); conditions: polyglutamine-induced caspase-3 activation, cell assay; stronger effect = higher value;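 tested at 10 µM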
[7] = yeast 75Q aggregation reduction – 75Q-TubU reporter (AID 1593); conditions: Yeast 75Q polyglutamine aggregation reporter
[8] = restoration of touch response, mutant HTT neurons – whole organism, C. elegans mechanosensory neurons, N-terminal huntingtin (AID 1599); conditions: C. elegans polyQ-huntingtin mechanosensory neurons, stronger effect = higher value
[9] = blockers of cytochrome c efflux from mitochondria – biochemical, purified mitochondria (AID 1603); conditions: stronger effect = lower value;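 further: mouse liver mitochondria challenged with calcium chloride; signal normalized to the plate average as 100%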
[10] = polyglutamine aggregate formation blockers (AID 1604); conditions: polyglutamine-induced protein aggregation inhibition assay; stronger effect = higher value; tested at 2.5 µM
[11] = rescue of PC12 cells from polyQ htt toxicity – LDH release (AID 1610); conditions: PC12 mutant huntingtin toxicity, final LDH at 4 uM, stronger effect = lower value
[12] = glutamate transport activators, MN-1 cells, MN-1 cell line (AID 1612); conditions: MN-1 motor neuron cells, stronger effect = higher value;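 further: tested at 1 µM final; 0% = mean of DMSO vehicle wells on each plate; positive means more glutamate uptake than control and negative means less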
[13] = GFP-Q80 aggregate reduction, neuronal-like cells, cell-based, NGF-treated PC12, GFPQ80 (AID 1614); conditions: PC12 NGF-treated GFP-polyQ80 inclusion reduction;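 further: lower means fewer inclusions and 0 means no inclusions at all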
[14] = 75Q-TubH aggregate inhibition, S. cerevisiae, yeast (AID 1616); conditions: S. cerevisiae 75Q-TubH polyglutamine aggregation suppression; stronger effect = higher value
[15] = measured here: epithelial PC-3E GFP cell survival
[16] = measured here: mesenchymal TEM4-18 mCherry cell survival
[17] = stronger effect = lower value, cell number ratio, induced over uninduced
[18] = measured here: relative caspase fold change +Dox/-Dox
[19] = measured here: total cells with miR-34 induction, stronger effect = lower value
[20] = measured here: total cells without miR-34 induction

NAD(+) hydrolase SARM1 (Homo sapiens), sequence (Q6SZW1 whole entry, looked up): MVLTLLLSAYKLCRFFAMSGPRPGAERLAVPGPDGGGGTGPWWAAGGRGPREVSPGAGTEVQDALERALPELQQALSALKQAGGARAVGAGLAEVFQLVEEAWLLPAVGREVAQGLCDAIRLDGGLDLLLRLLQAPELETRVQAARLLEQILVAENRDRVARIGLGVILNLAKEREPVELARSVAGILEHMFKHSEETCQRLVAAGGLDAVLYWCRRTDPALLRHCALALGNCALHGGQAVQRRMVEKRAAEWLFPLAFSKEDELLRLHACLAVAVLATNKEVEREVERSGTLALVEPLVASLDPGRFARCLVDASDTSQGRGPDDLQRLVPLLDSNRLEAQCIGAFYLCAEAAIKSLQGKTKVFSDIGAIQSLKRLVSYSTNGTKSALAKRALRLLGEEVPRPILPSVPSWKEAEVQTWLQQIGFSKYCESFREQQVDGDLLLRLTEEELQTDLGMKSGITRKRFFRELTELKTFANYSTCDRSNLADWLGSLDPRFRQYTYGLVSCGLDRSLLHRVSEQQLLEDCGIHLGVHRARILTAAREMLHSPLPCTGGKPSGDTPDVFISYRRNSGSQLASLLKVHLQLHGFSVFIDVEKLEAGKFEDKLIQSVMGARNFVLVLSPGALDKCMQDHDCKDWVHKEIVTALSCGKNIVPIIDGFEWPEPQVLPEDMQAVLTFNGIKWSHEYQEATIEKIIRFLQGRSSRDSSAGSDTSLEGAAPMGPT
Mitogen-activated protein kinase 7 (Homo sapiens), sequence (Q13164 whole entry, looked up, the tested form may be a part): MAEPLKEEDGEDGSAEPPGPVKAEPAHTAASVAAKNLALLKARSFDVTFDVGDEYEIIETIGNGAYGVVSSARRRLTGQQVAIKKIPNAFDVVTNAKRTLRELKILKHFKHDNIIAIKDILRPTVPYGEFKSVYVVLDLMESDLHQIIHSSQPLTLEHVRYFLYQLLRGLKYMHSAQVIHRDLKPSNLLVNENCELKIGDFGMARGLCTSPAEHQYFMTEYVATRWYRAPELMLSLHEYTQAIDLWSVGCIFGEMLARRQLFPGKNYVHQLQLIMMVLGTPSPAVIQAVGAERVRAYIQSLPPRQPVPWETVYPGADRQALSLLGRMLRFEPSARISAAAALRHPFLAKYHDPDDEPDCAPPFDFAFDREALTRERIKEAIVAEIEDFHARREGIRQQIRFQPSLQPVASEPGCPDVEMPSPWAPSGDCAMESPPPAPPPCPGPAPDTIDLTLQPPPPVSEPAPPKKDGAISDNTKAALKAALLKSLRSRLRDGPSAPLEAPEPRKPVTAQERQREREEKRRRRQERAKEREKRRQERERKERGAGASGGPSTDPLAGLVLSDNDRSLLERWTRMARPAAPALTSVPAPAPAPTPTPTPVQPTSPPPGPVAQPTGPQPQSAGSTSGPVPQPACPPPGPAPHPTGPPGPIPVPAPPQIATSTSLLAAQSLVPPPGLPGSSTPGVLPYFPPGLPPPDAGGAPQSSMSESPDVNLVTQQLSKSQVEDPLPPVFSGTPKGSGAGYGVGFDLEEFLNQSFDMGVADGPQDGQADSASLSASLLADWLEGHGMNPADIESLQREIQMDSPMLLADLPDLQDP

In the case of `C[C@H]1CC2C3CCC4=CC(=O)C=C[C@]4(C)[C@@]3(F)[C@@H](O)C[C@]2(C)[C@@]1(O)C(=O)COP(=O)(O)O` (stereo not given in full), the red/green cell ratio (normalised) [1] was 1.28 (inactive), the normalised cell number [1, 15] was 1.37 and the normalised cell number [1, 16] was 1.75. The fold change [2, 17] was 0.873 (inactive), the fold change [2, 18] was 1.02 and the cell count [2, 19] was 6310. For the same compound, the cell count [2, 20] was 7220 and the luciferase signal [3] was 92 AU (inactive).
In the case of `FC(F)(F)C(Cl)Br` (stereo not given), the parasite load remaining [4] was 24% (inactive), the viability [4] was 94.8% and the red/green cell ratio (normalised) [1] was 0.84 (inactive). For the same compound, the normalised cell number [1, 15] was 1.13, the normalised cell number [1, 16] was 0.95 and the fold change [2, 17] was 0.974 (inactive). The fold change [2, 18] was 2.12, the cell count [2, 19] was 12500 and the cell count [2, 20] was 12900. For the same compound, the remaining NAD [5] was 10 nM (inactive) and the luciferase signal [3] was 40 AU (inactive).
In the case of `CN(C)[C@@H]1C(=O)C(C(=O)NCN2CCCC2)=C(O)[C@@]2(O)C(=O)C3=C(O)c4c(O)cccc4[C@@](C)(O)[C@H]3C[C@@H]12`, the parasite load remaining [4] was 26.9% (inactive), the viability [4] was 99.8% and the red/green cell ratio (normalised) [1] was 0.9 (inactive). For the same compound, the normalised cell number [1, 15] was 1.09, the normalised cell number [1, 16] was 0.97 and the fold change [2, 17] was 0.855 (inactive). For the same compound, the fold change [2, 18] was 4.3, the cell count [2, 19] was 11700 and the cell count [2, 20] was 13600. The remaining NAD [5] was 10 nM (inactive) and the luciferase signal [3] was 112 AU (inactive).
In the case of `C[C@@H]1O[C@@H](OC[C@H]2OC(Oc3c(-c4ccc(O)c(O)c4)oc4cc(O)cc(O)c4c3=O)[C@H](O)[C@@H](O)[C@@H]2O)[C@H](O)[C@H](O)[C@H]1O` (stereo not given in full), the parasite load remaining [4] was 80% (inactive), the viability [4] was 104% and the red/green cell ratio (normalised) [1] was 1.05 (inactive). For the same compound, the normalised cell number [1, 15] was 0.95, the normalised cell number [1, 16] was 0.99 and the fold change [2, 17] was 0.911 (inactive). The fold change [2, 18] was 2.84, the cell count [2, 19] was 11500 and the cell count [2, 20] was 12600. The luciferase signal [3] was 56 AU (inactive).
For `CC1(C)O[C@@H]2CC3C4C[C@H](F)C5=CC(=O)C=CC5(C)C4C(O)CC3(C)[C@]2(C(=O)CO)O1` (stereo not given in full), the inhibition [6] was 7.08%, the score [7] was 1.24 and the rescue above control [8] was 14.2. The cytochrome c release ratio [9] was 1.01, the inhibition of aggregation [10] was 73% and the normalised LDH release [11] was 0.689. For the same compound, the glutamate uptake change [12] was 41.4%, the inclusion score [13] was 2 and the aggregation suppression score [14] was 0.735. The parasite load remaining [4] was 131% (inactive) and 75.5% (inactive), the viability [4] was 60.7% and 91.7% and the red/green cell ratio (normalised) [1] was 1.23 (inactive). For the same compound, the normalised cell number [1, 15] was 1.12, the normalised cell number [1, 16] was 1.38 and the fold change [2, 17] was 0.878 (inactive). For the same compound, the fold change [2, 18] was 1.79, the cell count [2, 19] was 7120 and the cell count [2, 20] was 8110.
For `CN(C)c1cnccn1`, the red/green cell ratio (normalised) [1] was 1.02 (inactive), the normalised cell number [1, 15] was 0.95 and the normalised cell number [1, 16] was 0.97. For the same compound, the fold change [2, 17] was 0.783 (inactive), the fold change [2, 18] was 1.07 and the cell count [2, 19] was 6710. For the same compound, the cell count [2, 20] was 8560 and the remaining NAD [5] was 10 nM (inactive).
Compound `N[C@@H]1[C@@H](O)[C@H](O)[C@@H](CO)O[C@H]1O` has an inhibition [6] of -15.7%, a score [7] of 0.98 and a rescue above control [8] of 5.73. The cytochrome c release ratio [9] was 0.85, the inhibition of aggregation [10] was 66.7% and the glutamate uptake change [12] was 9.21%. For the same compound, the inclusion score [13] was 2, the aggregation suppression score [14] was 1.04 and the parasite load remaining [4] was 80.5% (inactive) and 72% (inactive). The viability [4] was 75.2% and 93.7%, the red/green cell ratio (normalised) [1] was 1.04 (inactive) and the normalised cell number [1, 15] was 1.08. The normalised cell number [1, 16] was 1.12, the fold change [2, 17] was 0.914 (inactive) and the fold change [2, 18] was 0.981. For the same compound, the cell count [2, 19] was 11500 and the cell count [2, 20] was 12600.
`CC(=O)O[C@]1(C(C)=O)CCC2C3C=C(Cl)C4=CC(=O)[C@@H]5C[C@@H]5[C@]4(C)C3CC[C@@]21C` (stereo not given in full) gave an inhibition [6] of 22.9%, a score [7] of 0.66 and a rescue above control [8] of -6.61. It also gave a cytochrome c release ratio [9] of 1.14, an inhibition of aggregation [10] of 61% and a glutamate uptake change [12] of 14.6%. For the same compound, the inclusion score [13] was 1, the aggregation suppression score [14] was 0.413 and the parasite load remaining [4] was 90.2% (inactive) and 39.4% (inactive). For the same compound, the viability [4] was 70.9% and 86.5%, the red/green cell ratio (normalised) [1] was 0.81 (inactive) and the normalised cell number [1, 15] was 1.12. The normalised cell number [1, 16] was 0.91, the fold change [2, 17] was 0.907 (inactive) and the fold change [2, 18] was 1.85. The cell count [2, 19] was 11200 and the cell count [2, 20] was 12400.
With `NC(N)=Nc1nc(CSCC/C(N)=N\S(N)(=O)=O)cs1` the inhibition [6] was -15%, the score [7] was 1.36 and the rescue above control [8] was -0.31. For the same compound, the cytochrome c release ratio [9] was 1.43, the inhibition of aggregation [10] was 82% and the glutamate uptake change [12] was -4.06%. The inclusion score [13] was 1, the aggregation suppression score [14] was 1.04 and the parasite load remaining [4] was 106% (inactive) and 35.6% (inactive). The viability [4] was 69.4% and 84.3%, the red/green cell ratio (normalised) [1] was 1.13 (inactive) and the normalised cell number [1, 15] was 0.95. For the same compound, the normalised cell number [1, 16] was 1.07, the fold change [2, 17] was 0.887 (inactive) and the fold change [2, 18] was 1.64. For the same compound, the cell count [2, 19] was 11500 and the cell count [2, 20] was 12900.
Compound `CC(=O)O[C@H]1C[C@@]2(C)[C@@H](C[C@@H](O)C3[C@]2(C)CC[C@H]2[C@H](C)[C@H](O)CC[C@]32C)/C1=C(/CCC=C(C)C)C(=O)O` (stereo not given in full) has an inhibition [6] of 8.99%, a score [7] of 1.55 and a rescue above control [8] of -0.35. It also gave a cytochrome c release ratio [9] of 1.24, an inhibition of aggregation [10] of 12.1% and a glutamate uptake change [12] of 11.6%. The inclusion score [13] was 2, the aggregation suppression score [14] was 1.1 and the parasite load remaining [4] was 99.6% (inactive) and 102% (inactive). For the same compound, the viability [4] was 71.9% and 91.9%, the red/green cell ratio (normalised) [1] was 1.29 (inactive) and the normalised cell number [1, 15] was 1.06. The normalised cell number [1, 16] was 1.36, the fold change [2, 17] was 0.927 (inactive) and the fold change [2, 18] was 1.7. For the same compound, the cell count [2, 19] was 11800 and the cell count [2, 20] was 12700.
Compound `NCC[C@@H](O)C(=O)N[C@@H]1C[C@H](N)[C@@H](O[C@H]2O[C@H](CN)[C@@H](O)[C@H](O)[C@H]2O)[C@H](O)[C@H]1O[C@H]1O[C@H](CO)[C@@H](O)[C@H](N)C1O` (stereo not given in full) has an inhibition [6] of -41.9%, a score [7] of 1.11 and a rescue above control [8] of -4.05. It also gave a cytochrome c release ratio [9] of 0.95, an inhibition of aggregation [10] of 36.6% and a glutamate uptake change [12] of 9.38%. The inclusion score [13] was 2, the aggregation suppression score [14] was 1.24 and the parasite load remaining [4] was 115% (inactive) and 70.5% (inactive). The viability [4] was 74.2% and 95.8%, the red/green cell ratio (normalised) [1] was 1 (inactive) and the normalised cell number [1, 15] was 1.2. For the same compound, the normalised cell number [1, 16] was 1.2, the fold change [2, 17] was 0.885 (inactive) and the fold change [2, 18] was 0.583. For the same compound, the cell count [2, 19] was 10600 and the cell count [2, 20] was 11900.
For `CC(=O)OCC(=O)[C@@]12OC3(CCCC3)O[C@@H]1CC1C3CCC4=CC(=O)C=C[C@]4(C)[C@@]3(F)[C@@H](O)C[C@@]12C` (stereo not given in full), the inhibition [6] was 11.1%, the score [7] was 0.65 and the rescue above control [8] was -4.49. For the same compound, the cytochrome c release ratio [9] was 0.91, the inhibition of aggregation [10] was 31.4% and the glutamate uptake change [12] was 27.2%. The inclusion score [13] was 2, the aggregation suppression score [14] was 0.855 and the parasite load remaining [4] was 189% (inactive) and 59% (inactive). The viability [4] was 84% and 96.4%, the red/green cell ratio (normalised) [1] was 1.04 (inactive) and the normalised cell number [1, 15] was 1.4. For the same compound, the normalised cell number [1, 16] was 1.46, the fold change [2, 17] was 0.917 (inactive) and the fold change [2, 18] was 2.86. The cell count [2, 19] was 7510 and the cell count [2, 20] was 8190.
Compound `CCC(=O)OCC(=O)C1(OC(=O)CC)C(C)CC2C3CCC4=CC(=O)C=CC4(C)C3(Cl)C(O)CC21C` (stereo not given) has an inhibition [6] of -26%, a score [7] of 0.15 and a rescue above control [8] of -4.19. It also gave a cytochrome c release ratio [9] of 1.11, an inhibition of aggregation [10] of 41.7% and a glutamate uptake change [12] of 23.7%. For the same compound, the inclusion score [13] was 2, the aggregation suppression score [14] was 1.25 and the parasite load remaining [4] was 142% (inactive) and 79.4% (inactive). The viability [4] was 78.6% and 97.5%, the red/green cell ratio (normalised) [1] was 1.47 (inactive) and the normalised cell number [1, 15] was 0.88. The normalised cell number [1, 16] was 1.29, the fold change [2, 17] was 0.749 (inactive) and the fold change [2, 18] was 1.52. It also gave a cell count [2, 19] of 6530 and a cell count [2, 20] of 8720.
